Test results from the supplement of paper PMC10849652.
Of roughly 7,900 targets only a part is listed; those with a hit were picked by preference. About 0.6% of all pairs of compound and target were hits.

The compounds below were run against ZW10 (UniProt O43264) (assay: log2 fold change, soluble protein after heating vs DMSO (PISA); higher = thermal stabilisation; K562 cells, 10 uM, 30 min; active = over 0.2 and 3.5 SD of the protein, either way, in both replicates (recomputed)).
In short: (§1)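 Soluble protein was quantified by TMTpro 16plex LC-MS/MS after channel sums were equalised. It was obtained as the supernatant after 21,000xg for 90 min from pooled aliquots of K562 cells (2×10^6 cells/mL, 10 μM compound, 30 min) heated for 3 min across 48°C-58°C and extracted in PBS with 0.5% NP-40 at 4°C. Thermal stability values are relative to control samples and come from duplicates. They are given as log2 fold changes.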

Sequence of ZW10 (O43264 whole entry, looked up): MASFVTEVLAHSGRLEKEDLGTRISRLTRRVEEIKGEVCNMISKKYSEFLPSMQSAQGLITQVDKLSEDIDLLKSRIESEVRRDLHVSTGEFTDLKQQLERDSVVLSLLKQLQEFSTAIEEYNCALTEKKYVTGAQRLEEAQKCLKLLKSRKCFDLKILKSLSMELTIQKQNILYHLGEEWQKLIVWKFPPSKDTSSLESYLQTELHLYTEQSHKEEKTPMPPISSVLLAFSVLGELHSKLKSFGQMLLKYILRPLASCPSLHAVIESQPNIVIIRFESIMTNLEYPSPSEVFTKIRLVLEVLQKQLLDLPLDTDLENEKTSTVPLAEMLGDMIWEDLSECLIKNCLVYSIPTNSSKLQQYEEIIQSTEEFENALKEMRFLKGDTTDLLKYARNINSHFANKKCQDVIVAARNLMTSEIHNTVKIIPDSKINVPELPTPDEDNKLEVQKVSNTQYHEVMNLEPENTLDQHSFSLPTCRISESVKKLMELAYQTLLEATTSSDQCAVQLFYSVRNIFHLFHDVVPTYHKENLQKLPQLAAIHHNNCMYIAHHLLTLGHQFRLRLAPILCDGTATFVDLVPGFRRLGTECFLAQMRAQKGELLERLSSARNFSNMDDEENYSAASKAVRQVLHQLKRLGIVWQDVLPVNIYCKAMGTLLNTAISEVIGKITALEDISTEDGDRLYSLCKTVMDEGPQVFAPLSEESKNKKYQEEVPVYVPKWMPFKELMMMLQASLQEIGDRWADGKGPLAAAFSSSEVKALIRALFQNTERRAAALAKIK

log2 fold change, inactive:
O=C(Nc1nc2ccccc2n1CCN1CCOCC1)c1cccc([N+](=O)[O-])c1 [IRAK-1-4 Inhibitor I] -0.076, CN(C)CC(=O)Nc1ccc2[nH]c(=O)c3ccccc3c2c1 0.013, CC(=O)c1cnc2ccc(-c3cc(Cl)c(O)c(Cl)c3)nc2c1N[C@H]1CC[C@H](CN(C)C)CC1 0.011, CN1CCC(CNc2ccc3ncc(-c4cccc(OC(F)(F)F)c4)n3n2)CC1 -0.108, C[C@H](Nc1ncnc2nc[nH]c12)c1cc2cccc(Cl)c2c(=O)n1-c1ccccc1 [duvelisib] -0.002, NC(=O)c1ccc2nc(-c3ccc(Oc4ccc(Cl)cc4)cc3)[nH]c2c1 -0.005, C[C@@H](N)c1ccc(C(=O)Nc2ccnc3[nH]ccc23)cc1 0.129, Cn1cc(-c2ccc3c(c2)CCN3C(=O)Cc2cccc(C(F)(F)F)c2)c2c(N)ncnc21 -0.076

These compounds were tested against ZWILCH (UniProt Q9H900) in the same assay as above.
In short: as §1

Sequence of ZWILCH (Q9H900 whole entry, looked up): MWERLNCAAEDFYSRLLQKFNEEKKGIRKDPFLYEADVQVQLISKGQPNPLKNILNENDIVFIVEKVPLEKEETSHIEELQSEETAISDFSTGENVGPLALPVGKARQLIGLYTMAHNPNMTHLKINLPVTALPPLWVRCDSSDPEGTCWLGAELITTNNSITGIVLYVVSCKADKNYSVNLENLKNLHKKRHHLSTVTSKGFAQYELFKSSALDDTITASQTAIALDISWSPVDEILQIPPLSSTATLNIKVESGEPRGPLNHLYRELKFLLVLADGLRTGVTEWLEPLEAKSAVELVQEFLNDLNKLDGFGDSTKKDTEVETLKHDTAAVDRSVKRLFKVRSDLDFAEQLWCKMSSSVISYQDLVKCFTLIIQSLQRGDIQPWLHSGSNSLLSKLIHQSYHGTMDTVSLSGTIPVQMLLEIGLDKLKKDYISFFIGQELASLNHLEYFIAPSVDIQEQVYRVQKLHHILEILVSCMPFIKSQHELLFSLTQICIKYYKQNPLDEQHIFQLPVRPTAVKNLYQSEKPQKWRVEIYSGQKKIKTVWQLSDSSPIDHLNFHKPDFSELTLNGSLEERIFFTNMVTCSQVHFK

log2 fold change, inactive:
O=C(Nc1cccc(Nc2ncc(Br)c(NCCc3cnc[nH]3)n2)c1)N1CCCC1 0.029, CN1CC[C@H](c2c(O)cc(O)c3c(=O)cc(-c4ccccc4Cl)oc23)[C@H](O)C1 [alvocidib] -0.034, CC(C)N(C[C@H]1O[C@@H](n2cnc3c(N)ncnc32)[C@H](O)[C@@H]1O)[C@H]1C[C@@H](CCc2nc3cc(C(C)(C)C)ccc3[nH]2)C1 [pinometostat] 0.074, COc1ccc(Cn2ccc3ccc(C(=O)NO)cc32)cc1 0.019, Cc1cn(-c2cc(NC(=O)c3ccc(C)c(Nc4nccc(-c5cccnc5)n4)c3)cc(C(F)(F)F)c2)cn1 [nilotinib] -0.047, C#Cc1cccc(Nc2ncnc3cc(OCCOC)c(OCCOC)cc23)c1 [erlotinib] 0.009, CCn1cc(-c2ccnc3[nH]c(-c4cccc(CN(C)C)c4)cc23)c(-c2ccc(NC(=O)N(C)C)cc2)n1 0.01, O=C1NC(=NCc2cccs2)S/C1=C\c1ccc2ncccc2c1 0.023, CC[C@@H]1C(=O)N(C)c2cnc(Nc3ccc(C(=O)NC4CCN(C)CC4)cc3OC)nc2N1C1CCCC1 -0.078, CN1CCN(c2nc(C3=C(c4c[nH]c5ccccc45)C(=O)NC3=O)c3ccccc3n2)CC1 [sotrastaurin] -0.059, Cc1ccc(NC(=O)c2cccc(C(C)(C)C#N)c2)cc1Nc1ccc2ncn(C)c(=O)c2c1 0, CS(=O)(=O)CCNCc1ccc(-c2ccc3ncnc(Nc4ccc(OCc5cccc(F)c5)c(Cl)c4)c3c2)o1 [lapatinib] 0.018, O=C1NC(=O)/C(=C\c2ccc3nccnc3c2)S1 0.056, NCC(=O)Nc1ccc(-n2nc(C(F)(F)F)cc2-c2ccc3c(ccc4ccccc43)c2)cc1 -0.068, CC(C)C[C@@H](C=O)NC(=O)[C@H](CC(C)C)NC(=O)[C@H](CC(C)C)NC(=O)OCc1ccccc1 0.079, CCCS(=O)(=O)Nc1ccc(F)c(C(=O)c2c[nH]c3ncc(Cl)cc23)c1F 0.016, CN1CCc2c(c3ccccc3n2Cc2ccc(C(=O)NO)cc2)C1 [Tubastatin A] -0.028, NC1(Cc2ccc(Cl)cc2)CCN(c2ncnc3[nH]ccc23)CC1 -0.049, CON(C)C(=O)N1N=C(c2cc(F)ccc2F)S[C@@]1(CCCN)c1ccccc1 [filanesib] 0.016, CS(=O)(=O)c1ccc(-c2cnc(N)c(C(=O)Nc3ccccc3)n2)cc1 -0.003, Nc1ccccc1NC(=O)c1ccc(CNC(=O)OCc2cccnc2)cc1 [entinostat] 0.002, CC[C@H](C)n1cc(C)c2c(C(=O)NCc3c(C)cc(C)[nH]c3=O)cc(-c3ccc(N4CCNCC4)nc3)cc21 0.048, Cc1ccc(-n2nc(C(C)(C)C)cc2NC(=O)Nc2ccc(OCCN3CCOCC3)c3ccccc23)cc1 [doramapimod] -0.002, O=C(Nc1nc2ccccc2n1CCN1CCOCC1)c1cccc([N+](=O)[O-])c1 [IRAK-1-4 Inhibitor I] -0.042, CN(C)CC(=O)Nc1ccc2[nH]c(=O)c3ccccc3c2c1 0.051, CC(=O)c1cnc2ccc(-c3cc(Cl)c(O)c(Cl)c3)nc2c1N[C@H]1CC[C@H](CN(C)C)CC1 0.004, CN1CCC(CNc2ccc3ncc(-c4cccc(OC(F)(F)F)c4)n3n2)CC1 -0.085, C[C@H](Nc1ncnc2nc[nH]c12)c1cc2cccc(Cl)c2c(=O)n1-c1ccccc1 [duvelisib] 0.044, NC(=O)c1ccc2nc(-c3ccc(Oc4ccc(Cl)cc4)cc3)[nH]c2c1 -0.028, C[C@@H](N)c1ccc(C(=O)Nc2ccnc3[nH]ccc23)cc1 0.014, Cn1cc(-c2ccc3c(c2)CCN3C(=O)Cc2cccc(C(F)(F)F)c2)c2c(N)ncnc21 -0.057
